RPL19A TOR yeast – RPL19A-GFP expression modulators in yeast, primary screen, cell-based, S. cerevisiae, multiplex flow cytometry, MLPCN | S. cerevisiae RPL19A-GFP strain, 3 h; hits give low values | percent response vs DMSO, % at 10 µM | 330,000 tested, 0.3% active | AID 2025, 2009;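 active = percent response vs DMSO below 50%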;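 note: median channel GFP fluorescence of the barcoded RPL19A-GFP strain; ratio of sample median GFP to plate DMSO average so 100% = DMSO; lower means less RPL19A-GFP as with rapamycin TOR inhibition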
CIT2-GFP yeast – modulators of CIT2-GFP expression in yeast, primary screen, S. cerevisiae, GFP fusion, multiplex flow cytometry, MLPCN library | S. cerevisiae CIT2-GFP strain, 3 h; 100 means same as DMSO wells | GFP response vs DMSO, % at 10 µM | 320,000 tested, 0.065% active | AID 2029, 2009;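 active = GFP response relative to DMSO above a set limit, near the screen mean plus 3 SD, cut at about 150% in these data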;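 note: ratio of well median GFP fluorescence to mean of DMSO wells on the plate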
LAP4 TOR yeast – modulators of LAP4-GFP expression in yeast, primary screen, S. cerevisiae, multiplex flow cytometry, MLPCN library. 3 h; median GFP as percent of DMSO wells. GFP response vs DMSO, % at 10 µM. 320,000 tested, 0.34% active;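 active = GFP response vs DMSO above a set limit, about the screen mean plus 3 SD, cut at about 150% in these data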
AGP1-GFP MLPCN – modulators of AGP1-GFP expression in yeast TOR pathway, primary screen, cell-based, multiplex flow cytometry, S. cerevisiae, MLPCN library | 3 h; GFP as percent of DMSO wells | GFP response vs DMSO, % at 10 µM | 320,000 tested, 0.02% active | AID 2066, 2009;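 active = GFP response relative to DMSO above a set limit, near screen average plus 3 SD, cut at about 150% in these data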;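 note: median GFP channel fluorescence of the gated AGP1 strain per well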
MEP2 TOR yeast – modulators of MEP2-GFP levels in yeast, primary screen, S. cerevisiae, multiplex flow cytometry, MLPCN library | S. cerevisiae MEP2-GFP strain, 3 h; 100% = DMSO control level | GFP response vs DMSO, % at 10 µM | 330,000 tested, 0.51% active | AID 2016, 2009;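 active = GFP response versus DMSO above a set limit, roughly screen mean plus 3 SD, cut at about 180% in these data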;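 note: median GFP fluorescence of the barcode-gated MEP2-GFP cells per well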
VLA-4 inh – inhibition in human VLA-4 binding assay, primary screen, VLA-4 allosteric modulator project, MLPCN library, flow cytometry, VLA-4 expressing cells | inhibition, % (about 7 µM as worked out from the volumes in the protocol) | 330,000 tested, 0.2% active | Integrin alpha-4 (Homo sapiens), P13612 | AID 2557, 2010 | ligand binding flow cytometry; in the data active = inhibition above about 50%
Target sequence (P13612 whole entry, looked up): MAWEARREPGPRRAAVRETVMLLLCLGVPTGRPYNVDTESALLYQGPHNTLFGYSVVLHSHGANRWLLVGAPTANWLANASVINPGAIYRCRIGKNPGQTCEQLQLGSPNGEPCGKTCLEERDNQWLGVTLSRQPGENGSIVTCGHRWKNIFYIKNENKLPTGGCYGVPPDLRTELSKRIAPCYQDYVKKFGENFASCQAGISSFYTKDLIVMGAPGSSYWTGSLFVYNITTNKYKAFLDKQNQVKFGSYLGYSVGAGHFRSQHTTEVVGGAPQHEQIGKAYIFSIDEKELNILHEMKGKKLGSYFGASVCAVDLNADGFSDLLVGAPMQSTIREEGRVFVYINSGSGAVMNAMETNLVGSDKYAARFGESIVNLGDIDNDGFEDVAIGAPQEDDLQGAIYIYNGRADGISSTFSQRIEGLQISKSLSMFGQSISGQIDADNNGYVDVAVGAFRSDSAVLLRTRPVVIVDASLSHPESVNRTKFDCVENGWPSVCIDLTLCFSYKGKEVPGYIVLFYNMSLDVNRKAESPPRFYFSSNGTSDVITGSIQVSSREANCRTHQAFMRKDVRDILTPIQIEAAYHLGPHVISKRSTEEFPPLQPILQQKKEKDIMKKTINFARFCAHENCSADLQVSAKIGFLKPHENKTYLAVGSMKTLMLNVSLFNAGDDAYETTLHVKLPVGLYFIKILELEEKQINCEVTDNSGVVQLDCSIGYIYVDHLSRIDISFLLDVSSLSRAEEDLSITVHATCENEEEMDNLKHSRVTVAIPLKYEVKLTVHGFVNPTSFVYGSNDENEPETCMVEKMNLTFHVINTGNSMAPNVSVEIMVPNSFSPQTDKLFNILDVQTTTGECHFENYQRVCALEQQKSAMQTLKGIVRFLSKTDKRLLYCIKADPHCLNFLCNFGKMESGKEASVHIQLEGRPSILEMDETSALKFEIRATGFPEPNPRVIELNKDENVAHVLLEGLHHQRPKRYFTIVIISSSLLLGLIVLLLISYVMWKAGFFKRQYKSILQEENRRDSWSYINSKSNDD
VLA-4 allo CP – retest of VLA-4 allosteric modulators, confirmation, cell-based, cherry-picked plates, U937, HUTS-21 LIBS antibody | shares compounds with VLA-4 inh | U937 cells, HUTS-21 LIBS mAb binding, flow cytometry; LDV ligand present at threefold Kd | inhibition, % at 6.7 µM | 1,300 tested, 2% active | AID 2813, 2010; in the data active = inhibition above about 40%;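 note: 0% = ligand without compound and 100% = no ligand background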
Starred values were filed as active, the others as inactive; u = inconclusive; x = not tested or not shown; ! = repeats disagree. Most compounds without a hit are left out; they make up all but 1.1% or so of the library.

SMILES	RPL19A TOR yeast	CIT2-GFP yeast	LAP4 TOR yeast	AGP1-GFP MLPCN	MEP2 TOR yeast	VLA-4 inh	VLA-4 allo CP
O=C(CCSc1ccc(Br)cc1)c1ccc(O)cc1	102.1	84.0	98.0	98.6	100.2	40.5	-12.6
Cc1ccc(S(=O)(=O)NCC(=O)OCCOc2cccc(Cl)c2)cc1	98.4	85.1	96.2	94.4	96.2	-4.0	x
Cc1cccc(C(=O)NCc2nnc(SCC(=O)Nc3nncs3)n2C)c1	96.3	99.2	95.0	96.9	89.2	4.8	x
CCC(COC(=O)Nc1cccc(C)c1C)NC(=O)OCC(C)C (centres undefined)	103.8	93.3	104.3	103.3	100.6	5.1	x
O=C(COC(=O)c1ccc(F)cc1)NCC1CCCCC1	103.0	91.5	108.8	102.7	100.5	50.8*	0.0
CCOC(=O)C(NC(=O)c1cccc(Cl)c1)(Nc1nnc(C)s1)C(F)(F)F (centres undefined)	100.2	90.3	88.3	91.3	100.8	46.8	10.3
COc1ccc(C(=O)N2CCC(C(=O)Nc3ccc(OC)c(OC)c3)CC2)cc1	99.2	107.3	101.1	106.8	106.5	5.5	-0.6
Cc1ccc(-c2nn3c(C)nnc3c3ccccc23)cc1S(=O)(=O)NCc1ccco1	112.3	83.0	80.0	86.2	93.0	-4.7	-0.2
COc1cccc(-n2nnnc2SCC(=O)Nc2ccccc2OC)c1	97.6	99.8	97.1	98.4	96.8	4.9	x
CCCCN(Cc1nc2ccccc2c(=O)[nH]1)C(=O)CN1C(=O)NC2(CCCCC2)C1=O	96.4	105.1	94.0	98.6	94.5	-10.7	x
CCOc1ccc(S(=O)(=O)n2nc(C)c(S(=O)(=O)N3CCOCC3)c2C)cc1	94.7	96.0	95.2	98.2	97.8	100.0*	-2.1
Cc1nn(CC(=O)NC(=O)NC2CCCCC2C)c(=O)c(C#N)c1C (centres undefined)	93.1	86.3	102.0	99.0	98.7	10.4	x
COc1ccc(C)cc1NC(=O)NCc1ccc(F)cc1	102.2	100.9	101.7	98.9	104.6	40.2	-2.0
C/C(=N\Nc1ccc([N+](=O)[O-])cc1[N+](=O)[O-])c1cccnc1	101.5	93.9	112.7	90.4	98.2	45.4	-17.5
O=C(COC(=O)c1ccccc1Br)Nc1ccc(F)cc1	99.4	82.0	108.5	104.4	105.8	11.3	5.3
CN(CC(=O)Nc1ccccc1Br)C(=O)C1CCN(C(=O)c2ccc(Cl)cc2)CC1	109.8	102.2	94.8	106.5	105.5	10.7	x
O=C(N/N=C/c1ccncc1)NC12CC3CC(CC(C3)C1)C2	97.7	98.6	111.8	105.3	101.2	-3.6	x
Cc1cccc(NC(=O)CSCC(=O)N(C)CCOc2ccc(Cl)cc2)c1	99.3	96.7	109.5	102.6	104.0	51.9*	-1.6
Cc1c(C(=O)N2CCOCC2)oc2c1C(=O)CC(C)(C)C2	96.0	95.2	92.6	92.0	97.8	1.6	x
CC[C@@H]1C=C(C(=O)O)[C@H](c2cccc(C)c2)N1S(=O)(=O)c1ccc(C)cc1	103.4	92.9	108.7	108.0	103.3	28.0	-0.1
CN(C)CCCn1c(SCC(=O)N2c3ccccc3Sc3ccccc32)nc2ccccc2c1=O	98.2	90.2	103.8	98.5	93.9	52.5*	0.0
CC1CN(C(=O)Cn2c(=O)oc3ccccc32)CC(C)O1 (centres undefined)	101.3	103.8	100.5	96.6	105.7	-9.2	-14.8
CC(C)C1=CC(=Nc2ccc(S(N)(=O)=O)cc2)C=C(C(C)C)C1=O	103.9	104.1	94.7	103.6	104.3	3.5	x
N=c1c(C(=O)NCc2ccco2)cc2c(=O)n3ccccc3nc2n1Cc1ccccc1	67.4	u	96.6	23.0	131.1	12.7	x
O=C(Nc1ccc(Cl)c(Cl)c1)OCc1cncs1	92.8	104.6	102.7	93.2	107.2	4.3	-3.2
SMILES	RPL19A TOR yeast	CIT2-GFP yeast	LAP4 TOR yeast	AGP1-GFP MLPCN	MEP2 TOR yeast	VLA-4 inh	VLA-4 allo CP
Cc1cc(C)nc(NS(=O)(=O)c2ccc(N)cc2)n1	100.1	90.7	92.0	93.5	96.1	15.7	0.0
O=C(CN1CCCC1)Nc1cc(C(F)(F)F)ccc1Cl	93.7	102.7	96.5	101.3	98.3	0.6	x
CCN(CC)C(=O)Cn1c(=O)oc2ccccc21	98.2	94.0	115.4	108.8	96.3	6.3	-13.2
Cc1cccn2c(=O)c3cc(C(=O)NC4CCCC4)c(=N)n(C4CCCC4)c3nc12	99.5	99.3	98.5	99.7	103.8	-10.1	x
CCN1CCN(c2ccc(N3CCN(C(=O)c4ccc(Br)o4)CC3)nn2)CC1	98.4	104.9	107.8	101.6	99.6	-1.4	x
COc1ccc(S(=O)(=O)Nc2ccccc2C(=O)NCc2cccnc2)cc1	100.8	109.5	99.8	106.8	109.2	16.7	x
O=C(O)c1cn(Cc2ccccc2)c2ccc(Cl)cc2c1=O	96.4	80.1	118.9	84.0	87.6	20.4	x
COc1ccc(C2CC(=O)Nc3cc(OC)c(OC)cc32)cc1Br (centres undefined)	103.0	102.4	93.0	99.5	99.5	8.1	6.3
CC(C)Oc1ccc(C(=O)Nc2cccc(S(=O)(=O)N3CCCC3)c2)cc1	99.7	106.0	99.1	101.8	102.7	19.3	x
Cc1cc(O)c(C(=O)/C=C/c2cccc([N+](=O)[O-])c2)c(=O)o1	92.3	103.1	128.3	111.0	89.0	3.7	x
O=C(NCCOc1nc(N2CCOCC2)nc(N2CCOCC2)n1)Nc1ccc(Cl)cc1	94.9	97.1	102.7	101.0	103.1	0.2	x
Cc1ccc(-c2nnc3ccc(SC(C)C(=O)O)nn23)cc1 (centres undefined)	105.0	106.0	101.1	104.6	111.0	-11.8	-0.6
COC(=O)c1ccc(C2CC(=O)Nc3cc(OC)c(OC)c(OC)c32)cc1 (centres undefined)	103.7	98.9	104.8	102.7	101.8	1.1	-10.2
